Bioassay records as filed in PubChem BioAssay.
Rows were chosen to be rich in hits. Some 4.6% of all compounds tested hit in one or more screens of this group.
HSF1 activator: increases HSF-1 driven luciferase reporter signal; AID 504408; activation, % at 9 µM; actives 1.7% (n = 300,000); NIH3T3-HGL HSF-1 luciferase reporter, MG132, 8 h; 100% = twice DMSO control signal;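 active = mean replicate activation of at least 50% with a set share of replicates each reaching 50%; inconclusive = only one of those two conditions met; inactive = mean below 50% and too few replicates reaching it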;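 also: 0% = median of the neutral control wells and 100% = twice that signal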
AHR activator: activates the human aryl hydrocarbon receptor. AHR-responsive luciferase reporter cells, luminescence. activation, % at 5 µM. actives 2.5% (n = 320,000); in the data active = activation above about 47%;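 also: 0% = vehicle wells and 100% = reference agonist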
HSF1 inh: HSF1 inhibition. activity change, negative = inhibition, % at 7.5 µM (by protocol). NIH3T3-HGL HSE-luciferase, MG132-induced, luminescence 8 h; hits give low values. actives 0.77% (n = 300,000). AID 2098;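 active = more than half of replicate wells show activity change below -50%, luminescence cut by over half; inconclusive = some wells, but at most half, below -50%; inactive = no replicate well below -50%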;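 also: luciferase reports HSF-1 transcriptional activity via heat shock element; 0% = median of DMSO wells and -100% = zero luminescence signal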
FXN GAA850 act: frataxin GAA850 promoter activation; HEK293 lucGAA850 FXN promoter luciferase reporter, 24 h; percent of 10 µM SAHA response; activation, % at 6 µM; actives 0.56% (n = 360,000);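 active = activation above the average of all compounds screened plus 3 SD, cutoff fixed separately per campaign, cut at about 7.5% in these data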;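 also: 0% = DMSO wells and 100% = 10 µM SAHA wells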
* hit, by the source's call; ? = inconclusive; nt = no result shown.

SMILES	HSF1 activator	AHR activator	HSF1 inh	FXN GAA850 act
COc1ccc(-n2c(SCC(=O)Nc3ccc(C(N)=O)cc3)nc3ccccc3c2=O)cc1OC	59.6*	0.8	16.8	-0.9
Cc1ccc(S(=O)(=O)/N=C2\C=C(NS(=O)(=O)c3ccccc3)C(=O)c3ccccc32)c(C)c1	nt	nt	nt	1.8
O=C(N/N=C/c1ccc2c(c1)OCO2)c1ccccn1	22.7	42.0	1.3	-0.8
CCN(CC)CCCNC(=S)N1CCn2c(nc3ccccc32)C1	-3.8	3.2	-3.0	0.5
COc1ccc(-n2c(-c3ccc(F)cc3)cnc2SCC(=O)NCc2ccco2)cc1	-62.0	1.7	-53.5*	3.0
Cc1ccc(NC(=S)Nc2ccccn2)cc1C	39.5	32.2	25.5	5.6
CC(=O)Nc1ccccc1C	nt	16.2	nt	0.3
CC1(C)CC(=O)C=C(NC2=CC3OC(c4ccccc4)OCC3OC2=O)C1 (configuration not stated)	116.5*	-2.5	77.0	-1.2
Cc1ccccc1NC(=O)c1c([N+](=O)[O-])cnn1C	-8.2	4.2	-10.9	1.8
O=C(NCC1(c2ccccc2)CCCC1)c1ccco1	-5.3	1.8	1.6	1.4
Cc1ccc2nc(/C(C#N)=C/c3ccc(-c4ccccc4C(=O)O)o3)[nH]c2c1	-17.7	30.4	-1.3	-0.8
COc1ccccc1N1CCN(Cc2ccc(O)c3ncccc23)CC1	15.7	1.2	-5.2	3.7
COc1cc(/C=N\Nc2nncn2N)ccc1OC(C)=O	55.8*	14.3	27.5	1.0
C=CCNC(=O)c1ccccc1NC(=O)c1ccccc1C	9.0	27.2	-6.6	-0.2
O=C(NN1CCOCC1)c1cc(-c2ccc(Br)cc2)nc2ccccc12	5.2	57.9*	6.3	-0.5
CN(C)c1ccc(S(=O)(=O)N(C)C)cc1[N+](=O)[O-]	-3.9	6.1	-0.1	0.3
CN=c1sc(C(=O)Nc2ccccc2)c(C)n1C	-10.9	71.5*	-2.6	-1.4
COc1ccc(NC(=O)C(=O)NCCO)cc1Cl	6.6	59.0*	-0.6	1.3
OC1CCCN(CC(O)c2ccccc2)C1 (configuration not stated)	-2.2	-1.8	1.0	-0.3
CCC(c1nnnn1CCc1ccccc1)N(Cc1ccco1)Cc1cc2cccc(C)c2[nH]c1=O (configuration not stated)	89.9*	19.5	67.8	-1.6
COC(=O)c1sc2nc(-c3ccco3)ccc2c1N	55.8*	-0.7	38.6	7.0
O=C(CSc1nnc(CNC(=O)c2ccc(F)cc2)o1)NCc1ccc2c(c1)OCO2	-1.8	21.4	-4.1	0.2
COc1ccccc1N1C(=O)S/C(=C\c2cccs2)C1=O	10.4	77.9*	17.3	1.8
O=C(CN1CCN(Cc2ccccc2)CC1)N/N=C\C=C/c1ccco1	-75.9	7.6	-68.5*	3.5
CCN(CC)c1ncnc2c1cnn2Cc1ccc(C)cc1	-5.5	0.1	4.6	4.2
SMILES	HSF1 activator	AHR activator	HSF1 inh	FXN GAA850 act
O=C(Nc1ccc(Br)cc1F)c1sccc1-n1cccc1	3.0	102.8*	-0.9	-0.7
COc1ccc(C(=O)NC(C)c2ccc(-n3ccnc3)cc2)c(OC)c1 (configuration not stated)	-3.1	54.1*	2.3	-1.5
O=C(COC(=O)C1=COCCO1)NCCCc1ccccc1	10.7	0.0	-2.5	2.0
COc1ccccc1C(=O)Nc1ccccc1SC(=O)c1ccccc1OC	44.3	53.0*	32.9	-3.0
COCCCNC(=O)c1ccccc1Oc1ccccc1	7.5	2.7	-4.3	0.3
Cc1cccc(NC(=O)Nc2cc(C)on2)c1	10.4	17.0	-1.5	-0.6
CNC(=S)N(Cc1ccc(Cl)cc1)Cc1cccs1	54.0*	-3.0	15.8	1.1
Clc1ccc(-c2nnnn2-c2ccc(Cl)cc2)cc1	48.1	7.4	2.3	-0.2
Cc1cccn2c(=O)c3cc(S(=O)(=O)c4ccc(F)cc4)c(=N)n(Cc4ccco4)c3nc12	97.7*	-5.1	50.0	2.7
COc1cccc(NC(=O)CSc2nc(N)cc(N)n2)c1	65.7*	0.0	29.2	0.4
COc1ccc(C(CNC(=O)COc2ccccc2-c2ccccc2)N2CCOCC2)cc1 (configuration not stated)	5.5	1.1	3.1	3.1
C/C(=N\N=C(N)N)c1cccc([N+](=O)[O-])c1	-11.8	9.5	-3.4	3.1
Cc1ccc2nc(NC(=O)CCn3c(=O)sc4ccccc43)sc2c1	13.5	18.4	-1.3	-0.8
CNC(=S)N(Cc1ccco1)Cc1cc2cc(OC)c(OC)cc2[nH]c1=O	56.7*	11.7	14.6	1.1
c1ccc(Cn2c(SCc3nc4ccccc4s3)nnc2-c2ccco2)cc1	nt	23.7	nt	1.7
O=C(/C=C/Nc1ccc([N+](=O)[O-])cc1Br)c1cccc2ccccc12	51.3*	9.5	19.3	3.0
CN(Cc1ccccc1)C(=O)COC(=O)c1cncc(Br)c1	-5.8	1.2	-1.2	-0.1
CN1CCN(CC(=O)Nc2sc3c(c2C(=O)Nc2ccccc2)CCCC3)CC1	-1.6	4.3	2.7	1.0
O=C(Nc1cccc(-c2csc(Nc3ccccc3)n2)c1)c1ccccc1	22.6	71.1*	12.7	-1.0
O=C(/C=C/c1ccc(Cl)cc1Cl)N(Cc1ccccc1)C1CCS(=O)(=O)C1 (configuration not stated)	52.2*	3.2	19.8	nt
O=C(CCl)N1c2ccccc2Oc2ccc3ccccc3c21	nt	nt	nt	4.7
CC(C)(C)C1C/C(=C/c2ccccn2)C(=O)/C(=C/c2ccccn2)C1 (configuration not stated)	-31.0	-2.8	-34.3	-16.9
CNC(=O)c1c(C)nn(-c2ccc(F)c(Cl)c2)c1-c1cc(C)on1	-0.5	2.8	-1.6	2.1
O=c1[nH]c(Nc2ccccc2Cl)cc2ccccc12	61.2*	21.2	31.4	0.9
CC(C)CC(=O)Nc1cccc(-c2cn3ccsc3n2)c1	-2.6	12.9	13.1	3.4
COC1Cc2ccccc2N(C(N)=O)c2ccccc21 (configuration not stated)	4.9	47.5*	3.0	0.8
CCC/C(=N/NC(=O)c1ccc2c(c1)OCO2)c1cccs1	-7.6	63.6*	1.5	2.7
CC(C)(C)OC(=O)N[C@@H](Cc1ccccc1)c1nnc(S(=O)(=O)Cc2ccccc2)o1	nt	-0.1	nt	nt
Oc1ccc(/C=N/NC(=S)N/N=C/c2ccc(O)cc2)cc1	10.1	8.9	0.6	2.3
Cc1ccc(NC(=S)Nc2ccccn2)c(C)c1	60.3*	0.0	22.2	4.5
